High-throughput results deposited in PubChem by several laboratories.
Compounds with a hit are over-represented: about 3.8% of the library has one in this group of screens.
Jurkat NFkB inh: lowers PMA/ionomycin-induced NF-kB signal in Jurkat cells; PMA/ionomycin-induced NF-kB luciferase reporter, luminescence; inhibition, % at 4 µM; hit rate 0.53% among 330,000; in the data active means inhibition above about 50%
Mdm2 MdmX PPI: inhibitors of human Mdm2/MdmX interaction. O15151+Q00987. SaOS-2 split-luciferase Mdm2/MdmX complementation, luminescence. inhibition, % at 8 µM. hit rate 3% among 330,000. AID 485346;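 active means inhibition of at least 50% at 8 µM in the primary screen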
Target sequence (O15151 whole entry, looked up): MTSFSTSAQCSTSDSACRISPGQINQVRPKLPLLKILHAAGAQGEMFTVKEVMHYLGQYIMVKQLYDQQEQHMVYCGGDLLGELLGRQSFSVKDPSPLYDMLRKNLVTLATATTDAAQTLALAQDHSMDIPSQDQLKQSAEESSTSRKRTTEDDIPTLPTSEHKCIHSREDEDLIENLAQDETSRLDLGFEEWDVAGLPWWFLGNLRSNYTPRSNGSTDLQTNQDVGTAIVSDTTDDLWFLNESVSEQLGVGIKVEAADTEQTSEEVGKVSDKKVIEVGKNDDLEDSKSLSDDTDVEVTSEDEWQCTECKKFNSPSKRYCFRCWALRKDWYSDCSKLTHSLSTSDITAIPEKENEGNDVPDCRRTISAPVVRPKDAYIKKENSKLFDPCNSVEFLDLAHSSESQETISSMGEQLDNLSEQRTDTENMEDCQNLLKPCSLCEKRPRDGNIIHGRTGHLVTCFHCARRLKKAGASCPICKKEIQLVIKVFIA
Target sequence (Q00987 whole entry, looked up): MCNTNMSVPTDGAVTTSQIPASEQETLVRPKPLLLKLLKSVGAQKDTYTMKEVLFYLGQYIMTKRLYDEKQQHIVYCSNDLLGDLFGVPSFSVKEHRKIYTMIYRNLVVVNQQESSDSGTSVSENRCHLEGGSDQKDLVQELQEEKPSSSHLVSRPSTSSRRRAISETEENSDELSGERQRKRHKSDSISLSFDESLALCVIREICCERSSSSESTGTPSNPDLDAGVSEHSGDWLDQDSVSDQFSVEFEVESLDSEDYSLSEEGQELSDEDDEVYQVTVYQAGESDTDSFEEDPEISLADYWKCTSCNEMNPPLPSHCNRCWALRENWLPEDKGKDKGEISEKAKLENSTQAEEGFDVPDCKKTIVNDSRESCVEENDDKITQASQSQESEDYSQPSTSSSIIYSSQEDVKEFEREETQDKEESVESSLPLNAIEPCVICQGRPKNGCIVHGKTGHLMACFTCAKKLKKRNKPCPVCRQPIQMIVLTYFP
Gli-Sufu block: Gli-Sufu pathway antagonism | Sufu-KO-LIGHT fibroblasts, Gli luciferase reporter luminescence | inhibition, % at 5 µM | hit rate 0.74% among 340,000 | AID 588413;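 active means inhibition above about 55%, limit read from the data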;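 further: 0% = DMSO-treated cells and 100% = wells with medium but no cells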
Shn3 inh set2: Schnurri-3 reporter inhibition in Clone20 osteoblasts. Clone20 osteoblast Shn3 3'UTR firefly luciferase, 24 h. inhibition, % at 12.5 µM. hit rate 0.52% among 360,000;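 active means mean inhibition of at least 75% with every replicate also reaching 75%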;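 further: 0% = median of neutral control wells and 100% = pilot-screen positive control compound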
697 NFkB inh: lowers PMA/ionomycin-induced NF-kB signal in 697 B cells; inhibition, % at 4 µM; 697 B-cell NF-kB luciferase reporter, 16 h; AID 435022; hit rate 0.33% among 330,000; in the data active means inhibition above about 35%
Mdm2-MdmX conf: human Mdm2/MdmX binding inhibition, confirmed. shares compounds with Mdm2 MdmX PPI. luminescent assay. inhibition, % at 8 µM. hit rate 55% among 10,000; in the data active means inhibition above about 40%
FLuc counter: inhibits full-length luciferase, flagging false Mdm2/MdmX hits; shares compounds with Mdm2 MdmX PPI; SaOS-2 full-length luciferase counterscreen, luminescence; inhibition, % at 8 µM; hit rate 77% among 6,200;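 active means mean inhibition at 8 µM reaching about 37%, which flags the compound as non-specific, limit read from the data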;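 further: p53-null SaOS-2 cells with luciferase driven by a doxycycline-inducible promoter; compound on cells about two nights before reading with doxycycline added after day one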
Gli-Sufu confirm: confirmation of Gli-SUFU pathway antagonists; shares compounds with Gli-Sufu block; Sufu-KO-LIGHT cells, Gli luciferase reporter, luminescence; inhibition, % at 5 µM; hit rate 40% among 2,500; AID 602428;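 active means mean inhibition at 5 µM reaching about 45%, limit read from the data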;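 further: plate controls were DMSO-treated cells for no effect and wells lacking cells for full effect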
Gli cytotox: cytotoxic in Gli-SUFU antagonist counter-screen; shares compounds with Gli-Sufu block; Sufu-KO-LIGHT cells cytotoxicity, ATP luminescence; cytotoxicity, % at 5 µM; hit rate 32% among 2,500; AID 651994;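 active means mean cytotoxicity at 5 µM above about 25%, limit read from the data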;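 further: cells exposed to compound overnight for roughly 16 to 18 hours; plate controls were DMSO wells with cells for no effect and medium without cells for full effect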
Wnt3a counter: inhibits Wnt3a reporter, counter-screen for Gli-SUFU antagonists; inhibition, % at 6.25 µM; Wnt-LIGHT cells, Wnt3a-driven luciferase reporter, luminescence; hit rate 20% among 2,500; shares compounds with Gli-Sufu block;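 active means mean inhibition above about 25%, limit read from the data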
* = called active by the depositor; / = not tested or not shown.

SMILES	Jurkat NFkB inh	Mdm2 MdmX PPI	Gli-Sufu block	Shn3 inh set2	697 NFkB inh	Mdm2-MdmX conf	FLuc counter	Gli-Sufu confirm	Gli cytotox	Wnt3a counter
N#CC1(Nc2ccc(C(=O)O)cc2)CCCC1	/	/	5.7	4.3	/	/	/	/	/	/
Cc1ccc(-c2cc3cccc[n+]3cc2-c2ccc(C)cc2)cc1	49.5	52.3*	86.4*	82.2	-81.4	42.7*	47.5*	89.5*	27.3*	48.1*
O=C(N/N=C/c1cc2ccccc2nc1Cl)[C@H]1C[C@@H]1c1ccccc1	34.5	23.0	73.4*	19.8	-39.0	/	/	36.9	17.4	-59.1
C=C(C)CSc1nnc([C@@H](NC(=O)OC(C)(C)C)C(C)CC)o1 (stereo not given in full)	-0.1	4.1	93.8*	21.5	-32.4	/	/	20.0	12.7	-30.8
O=C(N[C@@H]1C/C=C\C[C@H](CC(=O)N(CCO)Cc2ccccc2)C(=O)NC[C@@H](c2ccccc2)OC1=O)OCC1c2ccccc2-c2ccccc21	-3.9	50.7*	66.9*	89.6*	6.5	6.7	/	65.0*	25.6*	-5.9
COC(=O)c1[nH]c2c(c1C)C(=O)CC(c1ccccc1)C2 (stereo not given)	44.7	69.7*	56.9*	0.8	-49.8	55.3*	89.5*	51.7*	53.4*	-23.8
COc1cc(OC)cc(C(=O)O/N=C(\N)c2ccncc2)c1	-8.7	14.4	-19.4	-36.6	-19.9	/	/	/	/	/
COc1ccc(C[C@H]2CN3C(=NC[C@@H]3Cc3ccc(O)cc3)N2C[C@H](C)NC(=O)c2ccc(C)c(Br)c2)cc1	20.9	86.3*	18.3	-3.9	-14.1	36.5	/	/	/	/
CCN1CCc2c(sc(NC(=O)c3cc4ccccc4cc3OC)c2C(N)=O)C1	1.6	100.4*	69.1*	19.5	-110.7	18.4	/	20.1	17.7	-47.6
CCN(C(=O)COC(=O)CCCOc1ccc(Cl)cc1C)c1c(N)n(Cc2ccccc2)c(=O)[nH]c1=O	/	/	-5.3	5.7	/	/	/	/	/	/
C=CCCN(C(CC(C)C)C(=O)OC)S(=O)(=O)c1cc(Br)ccc1Br (stereo not given)	10.3	14.6	50.9	2.5	17.8	/	/	19.2	21.9	16.5
O=C(NNC(=O)C1CC1)c1ccc(F)cc1F	3.8	10.7	7.1	-13.0	8.0	/	/	/	/	/
CCC(C(=O)NCCN1CCN(C)CC1)n1c(C)c2cnn(-c3ccccc3)c(=O)c2c1C (stereo not given)	2.1	5.1	94.0*	-2.3	0.0	/	/	9.7	23.7	-9.2
C/C(=N\NC(=O)c1c(Cl)cnn1C)c1ccc(NC(=O)c2ccc(Br)o2)cc1	-68.1	16.9	-44.2	-77.1	-21.2	/	/	/	/	/
Cc1cc(/C=c2/sc3nc4ccccc4n3c2=O)c(C)n1-c1ccccn1	1.3	68.6*	85.7*	90.9*	-74.7	94.3*	13.8	93.6*	29.0*	103.7*
CCC(=O)Nc1ccc(SC#N)cc1C	7.9	33.7	-3.6	23.3	21.2	/	/	/	/	/
Cc1nc2ncccn2c1-c1csc(Nc2ccc(O)cc2)n1	3.1	71.7*	55.2*	23.3	2.6	68.4*	66.1*	51.5*	18.8	-35.1
CCCCCCC1CC(=O)NC(=S)N1 (stereo not given)	-1.4	10.8	-1.8	-0.9	-14.1	/	/	/	/	/
O=S(=O)(Nc1nc2ccccc2nc1Nc1ccc2c(c1)OCO2)c1ccc(F)cc1	-6.1	50.1*	58.2*	24.4	-29.3	26.7	/	57.7*	16.5	51.1*
Cc1ccc(Cl)cc1NC(=O)c1cc2ccccc2cc1O	13.4	92.7*	60.7*	73.3	-14.5	96.5*	51.7*	70.9*	26.3*	56.2*
CCOc1ccc(OCc2ccc(C(=O)NN=Cc3ccc[nH]3)cc2)cc1	-16.0	83.5*	79.5*	82.0	-87.2	73.0*	28.0	79.8*	17.7	-20.5
CCc1ccc(N(CC(=O)Nc2nc3ccc(C)cc3s2)S(=O)(=O)c2c(C)noc2C)cc1	-3.3	60.3*	-0.9	2.0	-23.3	11.5	/	/	/	/
O=C(CSCc1ccc(Cl)cc1Cl)Nc1ccccc1C(=O)Nc1ccc(C(=O)O)cc1	22.5	29.5	53.9	-8.3	-13.0	/	/	21.4	7.5	4.6
O=c1c(N=Nc2ccc(O)cc2)c(-c2ccccc2)[nH]n1-c1ccc([N+](=O)[O-])cc1	11.6	100.5*	53.5	55.4	6.6	18.8	/	35.4	11.3	67.3*
O=[N+]([O-])c1nn(-c2ccc3c(c2)OCCO3)n(O)c1=Nc1ccc(Cl)cc1	39.0	86.0*	57.2*	47.2	9.9	92.0*	50.8*	59.5*	17.4	43.7*
SMILES	Jurkat NFkB inh	Mdm2 MdmX PPI	Gli-Sufu block	Shn3 inh set2	697 NFkB inh	Mdm2-MdmX conf	FLuc counter	Gli-Sufu confirm	Gli cytotox	Wnt3a counter
Cc1ccc(NC(=O)CSCC(=O)Nc2ccccc2N2CCCC2)cc1	1.7	-2.4	14.0	-4.2	2.8	/	/	/	/	/
O=[N+]([O-])c1cccc(N=Nc2ccc(O)cc2O)c1	/	/	-11.0	7.7	/	/	/	/	/	/
Cc1ccc(C(C#N)c2ccc3c(C(F)(F)F)cc(C(F)(F)F)nc3n2)cc1 (stereo not given)	2.8	57.7*	53.4	61.6	-22.4	-0.6	/	58.8*	14.7	52.0*
CCc1nc2ccc(C(=O)NCCCN3CCN(c4ccccc4F)CC3)cc2nc1CC	-1.6	11.5	54.8	57.3	4.8	/	/	17.7	26.7*	-42.1
COCCn1c(SCC(=O)Nc2cc(C)on2)nc2c(c1=O)SCC2	7.7	15.4	51.7	-13.3	-15.1	/	/	20.4	-4.1	-10.7
COc1ccc(OCC(=O)Nc2ccc3c(c2)nc(CCN2CCC(C)CC2)n3C)cc1	-17.3	9.1	17.6	-23.0	-3.6	/	/	/	/	/
COc1cccc(NC(=O)CN(C)C(=O)c2c(C)noc2C)c1	6.0	10.5	-6.4	16.4	19.6	/	/	/	/	/
Cn1c(-c2cccc(Br)c2)cnc1NCc1ccccc1O	-12.8	-8.9	10.9	-1.1	-5.8	/	/	/	/	/
CC(=O)Nc1ccc(SCCCC(=O)c2ccccc2)cc1	-25.2	4.4	-8.9	-6.7	2.8	/	/	/	/	/
O=C(Nc1cc(Sc2ccccn2)cc([N+](=O)[O-])c1)c1ccc(Cl)cc1	21.5	51.6*	53.1	78.8	-42.3	12.2	/	19.5	9.9	-57.7
CCn1c(C)nc2cc(-c3nnc(-c4c(-c5ccccc5)noc4C)o3)ccc21	-0.2	5.0	70.2*	85.9*	1.6	/	/	76.7*	17.4	17.9
CC(C)(C)OC(=O)C[C@@H]1C/C=C\C[C@H](CC(=O)N(CCO)Cc2ccccc2)C(=O)NC[C@H](c2ccccc2)OC1=O	-10.9	8.8	7.6	-4.9	11.3	/	/	/	/	/
CCc1ccc(NC(=O)Cn2c3[n+](c4c(F)c(F)ccc42)CCCCC3)cc1	-15.2	7.7	17.2	15.5	-1.2	/	/	/	/	/
